From PubChem BioAssay AID1159580 (chemical genetic matrix, 2015)
Several values for one entry are separate records, joined by “and”; a condition that tells them apart may be missing. Equal values may be shown once. Screen size: about 5,500 compounds; about 2,000 (36%) were called active. Roughly 18% stayed inconclusive and do not appear here. No stated cut-off is given here; in the data, active means normalized growth mostly below about 0.91 (no sharp cut-off); inconclusive means no clear call, values can overlap the other calls; inactive means mostly above about 0.92. The list shows a part of the results.

Experiment: chemical genetic growth profiling, strain panel (AID 1159580);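 further: tested at 20 µM; growth read once vehicle control cultures reached saturation at 30 °C; 1 = growth at the plate median or of vehicle wells; lower values mean less growth of the strain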
Settings: S. cerevisiae deletion strains, growth OD

Measured: normalized growth

C[C@H](COc1ccccc1)N[C@H](C)[C@H](O)c1ccc(O)cc1
inactive: locus YAL021C, strain ccr4, hits give low values 0.964 | locus YAL026C, strain drs2, hits give low values 0.974 | locus YAL030W, strain snc1, hits give low values 0.999 | locus YBL061C, strain skt5, hits give low values 1.01 | locus YBR009C, strain hhf1, hits give low values 1 | locus YBR021W, strain FUR4, hits give low values 0.986 | locus YBR023C, strain chs3, hits give low values 0.981 | locus YBR171W, strain sec66, hits give low values 0.997 | locus YBR229C, strain ROT2, hits give low values 0.995 | locus YBR231C, strain swc5, hits give low values 0.988 | locus YBR279W, strain paf1, hits give low values 0.982 | locus YCL011C, strain gbp2, hits give low values 1 | locus YCL016C, strain dcc1, hits give low values 0.979 | locus YCL029C, strain bik1, hits give low values 0.996 | locus YCL061C, strain MRC1, hits give low values 0.986 | locus YCL069W, strain vba3, hits give low values 0.997 | locus YCR088W, strain abp1, hits give low values 0.998 | locus YDL005C, strain med2, hits give low values 0.999 | locus YDL035C, strain GPR1, hits give low values 1.03 | locus YDL040C, strain nat1, hits give low values 0.994 | locus YDL074C, strain BRE1, hits give low values 1.03 | locus YDL101C, strain DUN1, hits give low values 1 | locus YDL185W, strain tfp1, hits give low values 0.992 | locus YDL192W, strain arf1, hits give low values 0.998 | locus YDR001C, strain nth1, hits give low values 0.992 | locus YDR069C, strain doa4, hits give low values 0.998 | locus YDR101C, strain arx1, hits give low values 1.01 | locus YDR137W, strain rgp1, hits give low values 0.963 | locus YDR150W, strain NUM1, hits give low values 1 | locus YDR159W, strain sac3, hits give low values 0.99 | locus YDR162C, strain NBP2, hits give low values 1 | locus YDR195W, strain ref2 0.993 | locus YDR297W, strain sur2, hits give low values 0.99 | locus YDR318W, strain mcm21, hits give low values 0.994 | locus YDR334W, strain swr1, hits give low values 0.996 | locus YDR335W, strain msn5, hits give low values 1 | locus YDR388W, hits give low values 0.997 | locus YDR392W, strain spt3, hits give low values 0.952 | locus YDR502C, strain sam2, hits give low values 1.01 | locus YEL003W, strain gim4, hits give low values 1 | locus YEL037C, strain rad23, hits give low values 0.997 | locus YEL061C, strain CIN8 (second series), hits give low values 0.996 | locus YEL061C, strain CIN8, hits give low values 1 | locus YER015W, strain faa2, hits give low values 1 | locus YER016W, strain bim1, hits give low values 1.01 | locus YER110C, hits give low values 0.975 | locus YER111C, strain swi4, hits give low values 0.988 | locus YER155C, strain BEM2 (second series), hits give low values 0.983 | locus YER155C, strain BEM2, hits give low values 0.986 | locus YER167W, strain BCK2, hits give low values 0.985 | locus YFR010W, strain ubp6, hits give low values 0.996 | locus YGL078C, strain dbp3, hits give low values 0.98 | locus YGL086W, strain mad1, hits give low values 1.01 | locus YGL167C, strain pmr1, hits give low values 1 | locus YGL173C, strain kem1, hits give low values 1 | locus YGL227W, strain vid30, hits give low values 0.986 | locus YGL240W, strain doc1, hits give low values 0.988 | locus YGL248W, strain PDE1, hits give low values 0.993 | locus YGL253W, strain hxk2, hits give low values 1.01 | locus YGR078C, strain PAC10, hits give low values 1.01 | locus YGR135W, strain pre9, hits give low values 0.942 | locus YGR252W, strain gcn5, hits give low values 0.988 | locus YHR013C, strain ard1, hits give low values 0.969 | locus YHR027C, strain rpn1, hits give low values 0.997 | locus YHR030C, strain SLT2, hits give low values 0.993 and 1 | locus YHR079C, strain IRE1 (second series), hits give low values 0.991 | locus YHR079C, strain IRE1, hits give low values 0.985 | locus YHR094C, strain hxt1, hits give low values 0.974 | locus YHR129C, strain ARP1, hits give low values 0.992 | locus YHR142W, strain chs7, hits give low values 1 | locus YHR200W, strain rpn10, hits give low values 0.992 | locus YIL066C, strain RNR3, hits give low values 0.987 | locus YIL073C, strain SPO22, hits give low values 0.977 | locus YIL125W, strain kgd1, hits give low values 1 | locus YIR030C, strain dcg1, hits give low values 0.993 | locus YJL092W, strain hpr5, hits give low values 0.992 | locus YJL095W, strain BCK1 (second series), hits give low values 0.998 | locus YJL095W, strain BCK1, hits give low values 0.965 and 1 | locus YJL115W, strain asf1, hits give low values 0.996 | locus YJL129C, strain trk1, hits give low values 0.993 | locus YJL134W, strain LCB3, hits give low values 0.991 | locus YJL154C, strain vps35, hits give low values 0.998 | locus YJL164C, strain tpk1, hits give low values 0.996 | locus YJL166W, strain qcr8, hits give low values 0.989 | locus YJL168C, strain set2, hits give low values 0.99 | locus YJL187C, strain SWE1 (second series), hits give low values 0.985 | locus YJL187C, strain SWE1, hits give low values 1.01
